Only a selection was taken, and hits are over-represented in it overall.
BoNT A protease – BoNT/A light chain protease inhibitors, primary screen, biochemical, flow cytometry, MLPCN library; Botulinum neurotoxin type A light chain protease (Clostridium botulinum A str. ATCC 3502); multiplex microsphere protease substrate cleavage; inhibition, % at 10 µM; actives 0.17% (n = 360,000)
Anthrax LF prot – Bacillus anthracis LF protease inhibitors, primary screen, biochemical, multiplex microsphere, MLPCN library | Lethal factor (Bacillus anthracis), P15917 | multiplex microsphere protease cleavage assay | inhibition, % at 10 µM | actives 0.12% (n = 360,000) | AID 588501, 2011
Autofluor counter – counter-screen for toxin protease inhibitors: compound fluorescence; fluorescence intensity (concentration not given with the values); actives 3.1% (n = 360,000); AID 624483; compound autofluorescence counterscreen, microsphere flow cytometry; active compounds read high; in the data active = fluorescence intensity above about 16000; inconclusive = no clear call, values can overlap the other calls
BoNT-F LC inh – BoNT/F light chain protease inhibitors, primary screen, biochemical, flow cytometry, MLPCN library; Botulinum neurotoxin type F light chain protease (Clostridium botulinum); Multiplex microsphere protease cleavage assay; inhibition, % at 10 µM; actives 0.22% (n = 360,000); in the data active = inhibition above about 35%, passing the limit was not always enough; inconclusive = no clear call, values can overlap the other calls
TcdB inh – TcdB glycohydrolase inhibitors, primary screen, biochemical, single point, plate reader | inhibition, % at 9.99 µM | actives 0.24% (n = 350,000) | Toxin B (Clostridioides difficile), P18177 | TcdB glycohydrolase enzymatic assay; in the data active = inhibition above about 10%
A number is an active result; 0 = inactive; ? = inconclusive; - = not tested or not shown. Cut-off read from the data, not from the text of the source, unless noted: active = inhibition above about 30%; inconclusive = no clear call, values can overlap the other calls; inactive = below that.

SMILES	BoNT A protease	Anthrax LF prot	Autofluor counter	BoNT-F LC inh	TcdB inh
COc1ccc(C(=O)N2CCCC(c3nc(-c4cccs4)no3)C2)cc1 (stereo unspecified)	0	0	19734	0	-
O=C(NNC1CC(=O)N(c2ccccc2)C1=O)c1ccco1 (stereo unspecified)	0	0	0	0	0
C=CCN1C(=O)/C(=C/c2ccccc2)S/C1=N/c1nccs1	0	0	0	0	-
CO[C@@H]1CN(C)C(=O)c2ccc(NC(=O)Nc3cccc(Cl)c3)cc2OC[C@@H](C)NC[C@H]1C	-	-	-	-	0
Cc1ccc(S(=O)(=O)N(C)C[C@H]2Oc3ccc(N(C)C)cc3CC(=O)N([C@H](C)CO)C[C@H]2C)cc1	-	-	-	-	0
COCC(=O)N1CC2(CN(Cc3cccnc3)C2)c2c(n(C)c3cc(OC)ccc23)[C@H]1CO	-	-	-	-	0
Cc1cc(C(F)F)n2nc(C(=O)Nc3ccccc3Br)nc2n1	0	0	20530	0	-
CNC(=O)C[C@@H]1C(=O)N(Cc2ccccc2)CC1(C)C	0	0	0	0	0
CCOc1cc(NC(=S)NCCCN2CCOCC2)c(OCC)cc1NC(=O)CC(C)C	0	0	22374	0	-
COc1ccc(CC(=O)N2CCN(c3cccc(C)c3C)CC2)cc1	0	0	0	0	0
CCCC(C(=O)OCC)P(=O)(c1ccccc1)c1ccccc1 (stereo unspecified)	?	0	23167	0	0
CN(c1ccc([N+](=O)[O-])cc1C(=O)Nc1ccccc1)C1CCCCC1	0	0	21198	0	0
CNC(=O)NC1CCCCc2sccc21 (stereo unspecified)	0	0	16866	0	-
COc1ccc(S(=O)(=O)N2CC[C@@H]3[C@@H](CO)Nc4ccc(-c5cccc(C#N)c5)cc4[C@@H]32)cc1	-	-	-	-	0
O=C(COC(=O)c1cnccn1)c1ccc2c(c1)CCCC2	0	0	20610	0	-
C[C@H]1CN([C@@H](C)CO)C(=O)c2cccc(NC(=O)C3CCOCC3)c2O[C@@H]1CN(C)C(=O)Nc1ccc(F)cc1	-	-	-	-	0
CCOC(=O)C1=c2s/c(=C\c3ccncc3)c(=O)n2C(N)=C(C(=O)OC)C1c1ccncc1 (stereo unspecified)	0	0	0	0	0
CCSc1nnc(NC(=O)c2cccs2)s1	0	0	22159	0	-
Cc1cc(C)c2nc3sc(C(=O)N4CCOCC4)c(N)c3cc2c1	0	0	0	0	0
C=CCn1c(SCC(=O)Nc2ccc3c(c2)OCO3)nnc1-c1ccccc1	0	0	0	0	-
Cc1cccc(C(=O)Nc2cccc(C(=O)N/N=C/c3cccc(C)n3)c2)c1	0	0	0	0	0
Cc1ccc(-c2nnc3c4ccccc4c(C)nn23)cc1S(=O)(=O)N1CCN(C)CC1	?	0	20956	0	-
Cc1cc(=O)oc2cc(OCC3CC(c4ccc(N(C)C)cc4)=NO3)ccc12 (stereo unspecified)	0	0	0	0	-
CC(=O)N(C)C[C@H]1Oc2cc(C#CC(C)C)ccc2S(=O)(=O)N([C@H](C)CO)C[C@@H]1C	-	-	-	-	0
O=C(NCCCN1CCOCC1)[C@@H]1N[C@@H]2c3ccc(C4=CCCC4)c(=O)n3C[C@@H]2[C@H]1CO	-	-	-	-	0
SMILES	BoNT A protease	Anthrax LF prot	Autofluor counter	BoNT-F LC inh	TcdB inh
Cc1ccc(N2CCN(CC3CC=CCC3)CC2)cc1 (stereo unspecified)	0	0	21210	0	-
Cn1c(=O)c(-c2ccccc2N)nc2ccccc21	0	0	20647	0	-
CC1=C(C(=O)c2ccccc2)C(c2cn(-c3ccccc3)nc2-c2ccc(Cl)cc2)NC(=S)N1 (stereo unspecified)	0	0	19559	0	-
C[C@@H]1CN([C@H](C)CO)C(=O)c2cc(NC(=O)CCCN(C)C)ccc2O[C@@H]1CN(C)S(=O)(=O)c1cn(C)cn1	-	-	-	-	0
COc1ccccc1-n1cc(C(=O)NCC(=O)N2CCN(c3ccccc3)CC2)c2ccccc2c1=O	0	0	24097	0	-
CCCNC(=O)[C@H]1[C@H](CO)[C@H]2Cn3c(cccc3=O)[C@H]2N1C(=O)C1CCCC1	-	-	-	-	0
O=C(CSc1ncccn1)N/N=C/c1cccc(OC2CSC2)c1	0	0	0	0	0
O=C(CSc1nnc(-c2ccccn2)n1-c1ccc(Cl)cc1)Nc1ccc2c(c1)OCO2	0	0	22588	0	-
C=CCn1c(C)cc(C)c(C#N)c1=O	0	0	22789	0	-
Cc1ccc(S(=O)(=O)N2CCN(C(=O)N3CCOCC3)C2C)cc1 (stereo unspecified)	0	0	23303	0	-
O=C(Nc1cccc(C(F)(F)F)c1)N1CCN(C(=O)Nc2cccc(C(F)(F)F)c2)CC1	0	0	22460	0	-
